This note sets out measurements from PubChem BioAssay AID1347426 (Functional Genomics Laboratory (NCATS/FGL), 2020).

In all, about 31,000 sequences went through this assay and about 1,400 (4.5%) were called active.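 Rule for the calls: active = median seed-adjusted z-score above 1 or below -1; inactive = the rest.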 The full list was thinned out, with actives kept by preference.

This assay in a line: Novel Modifiers of Survival Motor Neuron (SMN) Protein: Gene Identification via Genome-wide siRNA Screen.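 Note: luminescence tracks full-length SMN protein made from the SMN2 reporter.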 To be noted: HEK293T SMN2-luciferase reporter, siRNA knockdown, 72 h; actives lie on both sides. Summed up: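 HEK293T cells stably carrying an SMN2 promoter/splicing cassette–luciferase reporter were reverse-transfected with 1 pmol siRNA per well (druggable-genome library, 3 siRNAs per gene) and grown 72 h at 37 °C. Luminescence, normalized to negative-control siRNA and log10-transformed, was scored as MAD.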
A general note: A reporter such as luciferase makes a cellular process visible.
For GCCUUCCACGCUUUCCUGATT against RGS16, the median seed-adjusted z-score is 0 (inactive). Turning to CGAUUAGUGUCAAAGGCUUTT against MMP7, the median seed-adjusted z-score was 0.0315 (inactive).

Turning to GUGUUUUUGUAGUUACCUATT against TSEN34, the median seed-adjusted z-score is 0.918 (inactive).

On to GGAAUGGAAUGAUCGGUGATT against GRIN2A, for which the median seed-adjusted z-score was 0.025 (inactive). For the sequence GCUAUAAGGUGGAACGGCATT against POLR2A, the median seed-adjusted z-score is -3.81 (active). With AGUGGAUUGUAGACAUGGATT against UBE2W, the median seed-adjusted z-score was -0.655 (inactive).

Turning to ACAGCCGCAUGAACAAGGATT against B3GNT7, the median seed-adjusted z-score is -1.05 (active). Take CAAUCUUCUUGGGAUUAUUTT against TRPC7: the median seed-adjusted z-score was 0.146 (inactive). The result for AGAACAUCAUCGCGCGGGATT against FOXB1 reads 0.223 (inactive). CCCUAUCAGUCCAAUGGAATT against PRDM4: the median seed-adjusted z-score was 0.0804 (inactive). As to GCUCAGUUCUCGUCAAGGATT against ARIH2, the median seed-adjusted z-score is 0.0449 (inactive). Take GGUCAUUAUUGGUGAGCAATT against HARS2: the median seed-adjusted z-score is 0 (inactive).

With GCAGGAUUGUGAUCCACCATT against PCGF3, the median seed-adjusted z-score is 0.876 (inactive). GAAUGAUUUUCCAAAUGGATT against SLC25A21: the median seed-adjusted z-score is -0.219 (inactive).

On to GCAGACCACCUGAAUAUGATT against TRO, for which the median seed-adjusted z-score is 2.04 (active). For the sequence CCGUGUCCAGGAACCUAUATT against LPHN3, the median seed-adjusted z-score was -0.0576 (inactive). Regarding GCUUUACAGAAAGCCGUGATT against STRADB, the median seed-adjusted z-score was 0.21 (inactive).

Turning to GGAUCCAGCUUUUCCUCGATT against ABCC10, the median seed-adjusted z-score is -1.56 (active). In the case of GGCAUGAAUUUGAACUGUATT against CA8 it was 0.172 (inactive). For AGAGGGCACUGGACCUGAATT against UQCRB, the median seed-adjusted z-score was 0.348 (inactive).

GGGCAACUCUUCAUCUACATT against SLC5A10: the median seed-adjusted z-score was 0.669 (inactive).

For the sequence CGAGUGAAGUGGGAUGAGATT against STARD5, the median seed-adjusted z-score is -0.0333 (inactive).

For the sequence GGAUAUCAAUUAUUACGCUTT against LIFR, the median seed-adjusted z-score is 0.031 (inactive). Turning to CAUCGAGGGUCAUACUAUUTT against POLR2A, the median seed-adjusted z-score is -3.81 (active). On to GGAAAGCAAUAAAAGUUAUTT against TAAR6, for which the median seed-adjusted z-score was -0.124 (inactive). As for GCAAGUCCACGUUCCUCAATT against GNA12, the median seed-adjusted z-score was 0.598 (inactive). In the case of GCCCAACAAGUGUACGUUUTT against GLIS3, the median seed-adjusted z-score is -0.00906 (inactive).

Regarding CCUUUUACAUGUUCUAUUUTT against SIVA1, the median seed-adjusted z-score is 0.0451 (inactive). As to CAAAUUGAGUCACUCUUAATT against MGAT2, the median seed-adjusted z-score was -0.124 (inactive). Turning to GGAAGUAUUAGGGUACAAATT against SOS2, the median seed-adjusted z-score was 0.3 (inactive). Turning to GGCUGAUAGUUUAGGAGUUTT against EIF5B, the median seed-adjusted z-score was 1.68 (active). With CACUCGUUCCGGUUCCUUUTT against ZNF439, the median seed-adjusted z-score was -0.26 (inactive).

Turning to GAUCGAUAUCUUUACAAGATT against SLK, the median seed-adjusted z-score was 0.0479 (inactive). Take ACUUUGCCUUCAAGCUCUATT against SERPINA13: the median seed-adjusted z-score is -0.403 (inactive).

As to GGAUUAUUCAUUAUUACAUTT against NDUFB6, the median seed-adjusted z-score was -0.357 (inactive). The result for CCUCGAUUCCAUUAUCAUUTT against RECQL4 reads 0.475 (inactive); that for GGCCUUUCCUUUACUGUCATT against ABCC4, -1.66 (active). GGGUGCACCAGAAACAUUATT against VEZF1: the median seed-adjusted z-score is 0.974 (inactive). Turning to GGUUCAAUGGAAAAGGGAATT against DLX6, the median seed-adjusted z-score is 0.0275 (inactive).

Turning to CCUGCAAGCUGUCAACUUUTT against PRKACA, the median seed-adjusted z-score is -0.137 (inactive). The result for CAGUUGUACUGGACGGCUATT against PALLD reads -0.307 (inactive); that for GCAGGAGCUGUAUUUGAUGTT against NUDT6, 0.281 (inactive). In the case of AAACAGACAGAGAUAAGUATT against UBE2D3, the median seed-adjusted z-score was 1.62 (active).

Consider CAAUGGACAGAAUACACUUTT against ZNF614, for which the median seed-adjusted z-score was 0.0971 (inactive). Consider GAUUCACAUCGUCAAGAAATT against ZNF317, for which the median seed-adjusted z-score is 0.087 (inactive). GCAUCAACAAUAUCCGGGATT against FARSA: the median seed-adjusted z-score is -0.158 (inactive). Consider GAAGGAUUUUGAGCCCGAATT against LETM1, for which the median seed-adjusted z-score is -0.491 (inactive). As to GUAUUAUUUUCGUACACGATT against RABL3, the median seed-adjusted z-score is 0.843 (inactive). CGUCUGACUUCGCUAGCAATT against HOXD11: the median seed-adjusted z-score was -0.185 (inactive). The result for CGGCUGUGGUGAACCAGUATT against INHBB reads -0.522 (inactive). Turning to CGGAUUCCAGGAAUGCUAATT against EIF5B, the median seed-adjusted z-score is 1.68 (active). Consider GAGAUAUUUGAGUCGUUAATT against GBP7, for which the median seed-adjusted z-score was 0 (inactive). The result for GCAGUUACCCGCAUACCAATT against CALCR reads -0.404 (inactive); that for CAGGUGCUUCGUUUCCUGATT against ARHGAP1, -1.14 (active). The result for CCAAGUUUAUAUCAUAUUATT against GNG4 reads -0.188 (inactive); that for CCAAUACUAACAUCUUCAATT against MCART1, -0.605 (inactive). The result for GGUCAAUUCAGUGAAGAUATT against ARL8B reads -0.477 (inactive).

In the case of AGCCUGCGGUUUUCUGUAUTT against SYT12, the median seed-adjusted z-score is -0.329 (inactive). Take CCUGUGGUUUGCUAUCUAATT against SLC24A5: the median seed-adjusted z-score was -0.166 (inactive). For GUCUAAUGCACUUAGCUAATT against HEL308, the median seed-adjusted z-score is 0.229 (inactive). Consider AGAGCAAGCGGAAAAGGGATT against HAND1, for which the median seed-adjusted z-score is 0.161 (inactive).

For AGUUUAAUCGGAAAGCCUUTT against NANS, the median seed-adjusted z-score is -1.54 (active). With CUAUGACGACUUAUCCAAATT against ATP5A1, the median seed-adjusted z-score was -0.974 (inactive). In the case of GAACCUAUCUGAUCGGCAATT against RFX3, the median seed-adjusted z-score is 0.17 (inactive). In the case of GGCUAGCCCUAGUAUGGAATT against CCAR1, the median seed-adjusted z-score is -1.18 (active). For the sequence GGGAGGUAGUAAUCCUACATT against PPP1R12B, the median seed-adjusted z-score was 0.416 (inactive). In the case of GGUUAGAAGAGGUGUCUAATT against NUMB it was -0.599 (inactive); in that of GGAUCUGUAUCAAGCCGUUTT against APC, 0.154 (inactive); in that of GGUUUGGAAUGUUCGAGUUTT against SLC25A1, 0.252 (inactive). In the case of CGUGUUUAUAAUUACCGAATT against MED14 it was -3.22 (active); in that of GCAAGGAGUAUAACAUGUATT against SKAP1, -0.00637 (inactive); in that of CCAUUUUAGCUCUAGAAGATT against GSTA4, -0.848 (inactive). In the case of CCAGUUCUUUAGGAUCUAUTT against GPR141, the median seed-adjusted z-score was -0.777 (inactive). With CUCUCUUAGUGUCCUUAGATT against PCDHGC4, the median seed-adjusted z-score is 0.301 (inactive).

On to CGAACGACAGUUCCACAAATT against PDE6A, for which the median seed-adjusted z-score is 1.25 (active).

On to GUAUCUAAGAGAUAUGGAATT against ORC5L, for which the median seed-adjusted z-score was -0.126 (inactive). In the case of UCAGUGCCCUUGUAUCAAATT against CYP4F2, the median seed-adjusted z-score is -0.387 (inactive).

In the case of GCAUUUGAGCAUGAAAAUATT against VPS29, the median seed-adjusted z-score was -0.408 (inactive). For the sequence UGAAGAACCUGGACGCCAATT against CCL24, the median seed-adjusted z-score is 0 (inactive). Regarding GCUCCAUCCUUAUUCAACATT against ZIK1, the median seed-adjusted z-score was -0.0627 (inactive). AGGCAUAUCUUGAAGAACATT against CIP29: the median seed-adjusted z-score is -1.18 (active).

As to CGUCCUAAUCUCAAUCUUATT against CD200, the median seed-adjusted z-score is -0.0135 (inactive). For CAAUGAACACUACUAACCATT against IL31RA, the median seed-adjusted z-score is 0.36 (inactive). GGCUUUGAAUUCAAUCUAUTT against GPR149: the median seed-adjusted z-score is -0.186 (inactive). In the case of CAACCAGAAUUACUGCUAUTT against PCDH10 it was -0.488 (inactive); in that of AGAGCGGUCUGACAGUGGATT against NUDT1, -0.175 (inactive); in that of GCAGAAAGGUGUAACAUAATT against DDI2, 1.27 (active). The result for CCUACUCUGUUGUUCGAAATT against C3 reads 0.0281 (inactive); that for CUAUUUUACCUUUACAAGATT against ALDH1A2, 0.564 (inactive). The result for AGGCAAACGUGUUCGUGCATT against IGFALS reads 0.0888 (inactive); that for AACUCGCAGUGGUUCAAUUTT against TXNDC8, -0.281 (inactive). In the case of GAAAUUGACAUGUUGGAUATT against ANXA4, the median seed-adjusted z-score was -0.0932 (inactive). As for CAGCUGCUAUCAGAACGGATT against APBA2, the median seed-adjusted z-score is 1.66 (active). Regarding GGCAGAUAACUGAACGAGATT against HECW2, the median seed-adjusted z-score was 0.38 (inactive). On to GGAUAUCUUCUAUGAUCUATT against SMAD7, for which the median seed-adjusted z-score was -0.25 (inactive).

Take CCUGAUUUCUUGUGAUACATT against DNAJC24: the median seed-adjusted z-score was -0.0166 (inactive). Regarding GAAUUGAAACGAGCUAGAATT against TAF13, the median seed-adjusted z-score was -0.919 (inactive).

Turning to GCCCUGAACAAGUUGCUCATT against TRPV6, the median seed-adjusted z-score was -0.511 (inactive). Consider GGUGUUGUCUUGAGGUACATT against ADAMTS1, for which the median seed-adjusted z-score is 0.173 (inactive).

As for AGAACUGCGUGACUAUACATT against ZNF417, the median seed-adjusted z-score is 0.0205 (inactive). In the case of CCAUCAAUGCGGCUCAUGUTT against TUFM, the median seed-adjusted z-score was 1.07 (active). For GGUGGUCCAUGAAAAAGCATT against SOD1, the median seed-adjusted z-score was -0.8 (inactive). On to CGGCACAUCCUGCUUUGUUTT against ZNF213, for which the median seed-adjusted z-score is 1.37 (active). In the case of GCUGCGUCAUUUUCGAAAATT against MOXD1 it was -0.162 (inactive); in that of GCAGCUCCAGUAACCUCAATT against ZNF683, -0.452 (inactive); in that of CAACAACCUUACACGAGUATT against LRIG2, 0.386 (inactive). The result for CGGGUUUCAUCAAAGUGCATT against RASSF5 reads 0.11 (inactive). The result for GCGGGAGAAGCUUACCUUUTT against DPP3 reads -0.261 (inactive).
